The record followed here is PubChem BioAssay (NCI).

The nature of test [1]: NCI Yeast Anticancer Drug Screen. Data for the rad50 strain (AID 155).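 Note: 0% = growth of vehicle-only cultures of the same strain.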 The settings on record: S. cerevisiae rad50 strain growth inhibition; at 50.0 µM; stronger effect = higher value. Put shortly: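 Readout: growth inhibition relative to vehicle-treated cultures. Compound exposure was carried out in a genetically defined yeast strain deficient in DNA damage repair.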
Test [2] can be described thus: NCI Yeast Anticancer Drug Screen. Data for the mec2-1 strain (AID 157). Particulars: S. cerevisiae mec2-1 strain, at 50.0 µM, stronger effect = higher value. The method, boiled down: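 Mutant yeast (mec2-1) grown with compound; growth inhibition relative to vehicle control reported.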
Test [3] can be described thus: NCI Yeast Anticancer Drug Screen. Data for the sgs1 mgt1 strain (AID 161).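 Note: 0% = growth of cultures given vehicle only.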 Particulars: S. cerevisiae sgs1 mgt1 strain, at 50.0 µM, stronger effect = higher value. The method, boiled down: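 This yeast growth screen uses a strain with defined DNA-repair lesions; compound-treated growth is compared with vehicle-treated growth.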
Test [4] in a line: NCI Yeast Anticancer Drug Screen. Data for the cln2 rad14 strain (AID 165).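 Note: 0% = growth equal to vehicle treated cultures.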 The settings on record: S. cerevisiae cln2 rad14 strain, at 50.0 µM, stronger effect = higher value. Put shortly:
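Readout is yeast growth inhibition versus vehicle-treated controls, using a strain with cln2 and rad14 alterations exposed to compound.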

A short description of test [5]: NCI Yeast Anticancer Drug Screen. Data for the bub3 strain (AID 167). Particulars: S. cerevisiae bub3 mutant strain, at 50.0 µM, stronger effect = higher value. The method, boiled down:
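Readout: yeast growth inhibition, expressed relative to vehicle-only wells. The test organism is a mutant strain from a panel with lesions in DNA repair or checkpoint genes.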

Test [6] in a line: NCI Yeast Anticancer Drug Screen. Data for the mlh1 rad18 strain (AID 175). The settings on record: S. cerevisiae mlh1 rad18 strain growth inhibition; at 50.0 µM; stronger effect = higher value. The method, boiled down:
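Genetically defined yeast (DNA repair-deficient) exposed to compounds; growth inhibition determined relative to vehicle.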

The panel holds about 79,000 compounds, 15% with a hit somewhere; the sample as a whole holds those more often. Values without a mark were called inactive. The source made the active and inactive calls. Cut-off read from the data, not from the text of the source: active = growth inhibition above about 70%; inactive = the rest.

With `CC(=O)c1c(C)c(C)c(=O)n(C/C=C(\C)CCC=C(C)C)c1O`, the growth inhibition is 98% (active) in test [1]; 99% (active) in test [2]; 98.7% (active) in test [3]; 97.4% (active) in test [4]; 98.3% (active) in test [5]; 98.1% (active) in test [6].
In the case of `Cc1nc2c(ccc3cc4ccccc4cc32)cc1N(CCO)CCO`, the growth inhibition in test [1] was 28.1%; in test [2], -0.75%; in test [3], -0.15%; in test [4] it was 20.9%; in test [5], 16.6%; in test [6] it was 18.1%.
On to `CC1(C)OC(=O)N=C1c1ccc(Cl)cc1`, for which the growth inhibition in test [1] is -20.2%; in test [2] it was -10%; in test [3] it was -19.8%; in test [4], 12.5%; in test [5], -20%; in test [6], -12.2%.
As for `C[C@]12CCC(=O)O[C@@H]1CC[C@@H]1[C@@H]2CC[C@]2(C)[C@@H](O)CC[C@@H]12`, the growth inhibition was 20.9% in test [1]; 14% in test [2]; 42.3% in test [3]; 32.5% in test [4]; 27.2% in test [5]; 23.1% in test [6].
Regarding `CCOC(=O)C(NC(=O)CC)(Nc1ccc(S(=O)(=O)Nc2ncccn2)cc1)C(F)(F)F` (stereo not given), the growth inhibition in test [1] is -19.4%; in test [2], -14.9%; in test [3], -10.5%; in test [4], 20.1%; in test [5], -9.55%; in test [6], -7.05%.
Turning to `c1ccc2nc3c(nc2c1)sc1nc2ccccc2n13`, the growth inhibition in test [1] was 9.65%; in test [2], 3.4%; in test [3], -11.9%; in test [4], 10.9%; in test [5], 8.3%; in test [6], 17.1%.
Take `Cc1cc(Cl)c(Cl)cc1NC(=O)c1ccc(Cl)c(Cl)c1`: the growth inhibition was 5.15% in test [1]; 23.4% in test [2]; 9.9% in test [3]; -3.25% in test [4]; 45.1% in test [5]; 5.2% in test [6].
In the case of `CCCCCCCCCC1OCCC(C)O1` (stereo not given), the growth inhibition in test [1] was 20.2%; in test [2], 9.95%; in test [3], -0.6%; in test [4], -20.9%; in test [5], 9.5%; in test [6], 21.2%.
As to `O=C(/C=C/c1ccc(Cl)cc1)c1cc(Cl)ccc1O`, the growth inhibition in test [1] was -14.4%; in test [2], -25.3%; in test [3], -13.8%; in test [4], -27.8%; in test [5], 16.2%; in test [6] it was -10.2%.
With `COc1ccc(Nc2nc3cc(C(F)(F)F)ccc3nc2-c2ccccc2)cc1OC`, the growth inhibition in test [1] was 2.05%; in test [2], 2.65%; in test [3], -48.2%; in test [4], -4.85%; in test [5], -12.4%; in test [6] it was -24.4%.
With `CC(C)(C)c1ccc(C(C)(C)C)c(=O)[nH]1`, the growth inhibition in test [1] was -32.1%; in test [2], -19.1%; in test [3], -12.3%; in test [4], -41.5%; in test [5], -6.1%; in test [6], 5.65%.
Turning to `CS(=O)(=O)C(CCC(=O)c1ccc2ccccc2c1)C(=O)c1ccccc1` (stereo not given), the growth inhibition in test [1] was 3.1%; in test [2], -12.7%; in test [3], 5.3%; in test [4] it was 20.4%; in test [5] it was -2.4%; in test [6] it was -7.15%.
`CCOc1ccc(/C(O)=C/c2nc3ccccc3nc2/C=C(\O)c2ccc(OCC)cc2)cc1`: the growth inhibition in test [1] was -2.1%; in test [2], -13.7%; in test [3] it was 16.4%; in test [4], -0.75%; in test [5], 36%; in test [6] it was 13.6%.
As for `Oc1ccc(C=NCCN=Cc2ccc(O)cc2)cc1`, the growth inhibition in test [1] is 9.55%; in test [2], -17.4%; in test [3] it was -14.8%; in test [4], -24.2%; in test [5], 5.1%; in test [6], 12.1%.
As for `CCCCc1nc2c([nH]1)c(=O)n(C)c(=O)n2C`, the growth inhibition was 8.1% in test [1]; -10.9% in test [2]; 5.2% in test [3]; 4.85% in test [4]; -36.5% in test [5]; 4.25% in test [6].
As to `CCOC(OCC)C(N)C(=O)O` (stereo not given), the growth inhibition in test [1] was 6%; in test [2], 23.7%; in test [3] it was 1.4%; in test [4], -19.3%; in test [5] it was 10.8%; in test [6], -15%.
Take `Nc1ccc2c(c1)Cc1cc(O)ccc1-2`: the growth inhibition in test [1] was 19.1%; in test [2], -8.75%; in test [3] it was 1.45%; in test [4], 6.3%; in test [5] it was 9.9%; in test [6] it was 4.35%.
For `COc1ccc(CCNC(=O)c2ccc(CSc3ccc(Cl)cc3)o2)cc1OC`, the growth inhibition in test [1] was 34.5%; in test [2], 24.1%; in test [3] it was 37.6%; in test [4], 50.5%; in test [5], 42.8%; in test [6], 25.1%.
For `COc1ccc(OC)c(COC(=O)c2ccccc2)c1COC(=O)c1ccccc1`, the growth inhibition in test [1] was 26.1%; in test [2], 3.9%; in test [3], 20.2%; in test [4], 4.2%; in test [5], 1.6%; in test [6] it was 5.7%.
Regarding `COc1ccc(/C=C/c2onc3c(=O)n(C)nc(-c4ccccc4)c23)cc1`, the growth inhibition in test [1] is -22.4%; in test [2], -25.1%; in test [3] it was -9.2%; in test [4], -11.4%; in test [5], -2.55%; in test [6], -26.2%.
